Assay outcomes from PubChem BioAssay.
IL-1B inflam inh = inflammasome signaling inhibition, IL-1 beta readout; THP-1 LPS/ATP IL-1B secretion, AlphaLISA, 16 h; hits give low values; activity change, % at 57.5 µM; hit rate 4.7% among 360,000; AID 743279; in the data active means activity change below about -50%; inconclusive means mostly about -30% to -49%
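THP-1 cells pretreated 1 hr with compounds (up to 57.5 uM final), then stimulated with LPS (250 ng/mL final) plus ATP (1.25 mM final); secreted IL-1B measured by AlphaLISA after 16 hr, decreased signal indicating inhibition.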
HT1080 IDH1KD tx = kills HT-1080 cells with IDH1 knockdown; hit rate 2% among 360,000; HT-1080 IDH1 knockdown viability, ATP luminescence, 48 h; Potency, µM (doses to about 46.1 µM), inactives show at the top dose activity, negative = toxicity, usual class: cytotoxic;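 further: potency means the concentration at half of the fitted maximal effect; 0% = DMSO wells and -100% = cell-free medium wells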
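% activity derives from luminescence (CellTiter-Glo), normalised to DMSO and no-cell wells. HT-1080-IDH1KD cells, 750/well, had 48 h compound exposure at 37 °C.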
ELG1 DNA repair = blocks ELG1-dependent DNA repair in HEK293T cells; HEK293T ELG1-luciferase reporter, luminescence, 16 h; DNA damage induced by 5-fluorouridine; Potency, µM (highest dose often 46.1 µM), inactives show at the highest dose activity change, negative = inhibition, hits mostly inhibitors; hit rate 2.3% among 330,000; AID 504467; further: potency means the concentration at half of the fitted maximal effect; nearly all actives have a fitted effect of over 55% in size
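Cells (2,000 per well) received 5-fluorouridine plus test compound or DMSO and were incubated 16 hr at 37 °C, 5% CO2. Luciferase activity was read by luminescence 30 min after ONE-Glo addition; signal suppression marked inhibition of damage-induced ELG1 function.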
HT1080-NT tox = kills 2HG-producing HT-1080-NT fibrosarcoma cells; Potency, µM (doses to about 46.1 µM), for the others: at the top dose activity, negative = less viability, usual class: cytotoxic; HT-1080-NT fibrosarcoma viability, CellTiter-Glo ATP luminescence, 48 h; hit rate 1.6% among 360,000;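 further: NT is the 2HG producing partner of a matched IDH1 knockdown line; potency means the concentration at half of the fitted maximal effect; 0% = DMSO-treated cells and -100% = media-only wells without cells; nearly all actives have a fitted effect of over 55% in size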
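HT-1080-NT; 750 cells/well; 5% FBS RPMI; 48 h compound, 37 degrees C; CellTiter-Glo luminescence; curve fitting and curve-class assignment.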
TDP1 cell CPT = growth inhibition of DT40 Tdp1-/-;hTDP1 cells with camptothecin (screen for TDP1 inhibitors) | chicken DT40 Tdp1-/-;hTDP1 cells + 20 nM CPT, ATP luminescence, 48 h | hit rate 12% among 420,000 | AID 686979 | Potency, µM (highest dose often 46.2 µM), without a hit: at the highest dose activity change, negative = growth inhibition, usual class: inhibitors; further: potency means the concentration at half of the fitted maximal effect; nearly all actives have a fitted effect of over 55% in size
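Cell growth measured by CellTiter-Glo luminescence after a minimum 48 h, 37 C compound exposure with 20 nM CPT in Tdp1-knockout DT40 cells stably expressing hTDP1, seeded 400/well; qHTS titration format.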
TDP1 cell noCPT = qHTS for Inhibitors of human tyrosyl-DNA phosphodiesterase 1 (TDP1): qHTS in cells in absence of CPT; DT40 Tdp1-/- hTDP1 cells, no CPT, ATP luminescence, 48 h; Potency, µM (doses to about 46.2 µM), without a hit: top-dose activity change, negative = growth inhibition, hits mostly inhibitors; hit rate 15% among 420,000; AID 686978, 2013; further: potency means the concentration at half of the fitted maximal effect; nearly all actives have a fitted effect of over 55% in size
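Chicken DT40 Tdp1-/- cells complemented with human TDP1, screened without camptothecin (DMSO vehicle only), 400 cells/well. Compounds pin-transferred, cells incubated at 37 °C for at least 48 hr. Growth read as ATP-dependent luminescence (CellTiter-Glo, 30 min at RT).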
An asterisk follows results filed as active; u = inconclusive; x = no result given; ! = not active in a repeat; [ ] = remark or other dose. In the library only some 19% were active in any assay of this set; here they are far more common. Unless noted, the call rests on the fitted dose curve; in most records, active means well fitted curve in the direction sought with a large enough effect; inconclusive means small, poorly fitted or top-dose-only effect, or another doubt; inactive means no such curve, though single readings can be large; an effect the other way counts as inactive or inconclusive. Unless noted, on the % scale 0 is the no-effect control and ±100 the full control effect.

SMILES	IL-1B inflam inh	HT1080 IDH1KD tx	ELG1 DNA repair	HT1080-NT tox	TDP1 cell CPT	TDP1 cell noCPT
COc1ccc(OC)c(NC(=O)c2ccc3c(SCC(=O)O)c4c(nc3c2)CCCC4)c1	x	x	x	x	-4%	u
Nc1sc(Cc2ccccc2)cc1C(=O)c1c(-c2ccccc2)[nH]c2ccccc12	-12	4.6µM*	x	7.3µM*	3.7µM*	4.6µM*
COc1ccc(OCC(=O)N/N=C(\C)CC(=O)Nc2cccc([N+](=O)[O-])c2)cc1	-14	4%	6%	-5%	-2%	3%
Cc1n[nH]c(C)c1S(=O)(=O)N1CCCC(C(=O)NC2CCCCC2)C1 (stereo not drawn)	2	2%	-7%	2%	-21%	-16%
CCS(=O)(=O)N1CCC(N2CCC(C)CC2)CC1	-5	1%	8%	7%	-25%	5%
Cc1ccc(NS(=O)(=O)c2cccc(C(=O)Nc3cccnc3)c2)c(C)c1	-25	0%	u	-8%	u	15µM*
CN(C)C(=S)Nc1cccc(C(F)(F)F)c1	-13	-4%	-20%	-2%	26µM*	u
Cc1ccnc(NS(=O)(=O)c2ccc(Oc3ccccc3)cc2)c1	18	-20%	u	-5%	u	u
COc1ccc(C(=O)/C(=C/O)N=Nc2ccc(F)cc2)cc1	-99*	u	-15%	u	u	u
COc1ccc(NC(=O)CSC2=Nc3ccccc3C3=NC(Cc4ccccc4)C(=O)N23)cc1Cl (stereo not drawn)	x	x	x	x	21µM*	u
C=Cc1ncc(OC)c2c1[nH]c1ccccc12	-107*	u	4%	16µM*	3.7µM*	3.7µM*
CC(C)C[C@H]1CN=C(N(C)C)N1CC1CCCC1	-14	-5%	6%	-7%	u	u
CCc1ccc(NC(=O)COC(=O)/C(=C/c2ccccc2OC)c2ccccc2)cc1	3	-3%	-17%	1%	-2%	u
Cc1cccc(CSc2nc3c(c(=O)[nH]2)C(c2cccc(O)c2)CC(=O)N3)c1 (stereo not drawn)	x	x	x	x	u	-52%
Cc1nccn1-c1c([N+](=O)[O-])c(=O)n(C)c2ccccc12	-92*	-21%	9%	-14%	8%	-21%
Cc1ccc(N=Nc2c(N)[nH]n3c(=O)cc(C)nc23)cc1	-8	-5%	11%	-1%	u	15µM*
CC(=NNC(=O)c1ccncc1)c1cc(Cl)ccc1Cl	-5	0%	x	14%	-13%	-25%
COc1ccc(-n2c(-c3ccccc3)cc3c2CCCC3=O)cc1	26	-10%	4%	-12%	-28%	u
COc1cc2ncc(S(=O)(=O)c3ccccc3)c(N3CCC4(CC3)OCCO4)c2cc1OC	u	-17%	u	-15%	u	u
COc1ccccc1Cc1c(-c2ccc(F)cc2)nc2ccc(Br)cn12	4	u	x	u	u	u
CCC1CN(C(=O)NCc2ccc(C)cc2)c2cc(C)ccc2O1 (stereo not drawn)	0	9%	0%	4%	23µM*	15µM*!
Cc1cccc(CN2CCCC(C(=O)c3ccc4c5c(cccc35)CC4)C2)n1 (stereo not drawn)	-28	u	-19%	u	16µM*	13µM*
CCS(=O)(=O)NC(C)C(c1cccs1)N1CCN(c2ccc(OC)cc2)CC1 (stereo not drawn)	2	15%	u	-4%	21µM*	23µM*
Cc1cc(C)c(NC(=S)NC(NC(=O)c2ccccc2)C(Cl)(Cl)Cl)c(C)c1 (stereo not drawn)	-75*	u	u	u	u	5.8µM*
